Results filed as inconclusive are left out. Unmarked numbers belong to inactive results. Calls of active or inactive are those of the source. Calls follow the shape of the dose curve; as a rule, active = well fitted activation curve with a large enough effect in the signal ratio, with a control signal flat; inconclusive = small, poorly fitted or top-dose-only effect, or a change in a side signal; inactive = flat fitted curve, though single readings scatter; the % refers to the signal ratio.
target: Thyrotropin receptor (Homo sapiens) (UniProt P16473); assay: Secondary Concentration-Response Assay for Agonists of the Thyroid Stimulating Hormone Receptor: HTRF Activity Detection; settings: HEK293-TSHR cells, cAMP HTRF ratio, 30 min; series mostly up to 91.7 µM; activation: at the top concentration; as to activation: % of control where 0% means no effect
Outline: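 cAMP accumulation was detected by antibody-based HTRF, excitation 330 nm, emissions 615 and 660 nm. Compounds acted for 30 min at room temperature on stably TSHR-transfected HEK 293 cells, with phosphodiesterase inhibitor RO 20-1724 (100 uM) in the medium.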
Potency is read from the fitted curve at half-maximal effect.

Chain of Thyrotropin receptor (Homo sapiens) (P16473 whole entry, looked up): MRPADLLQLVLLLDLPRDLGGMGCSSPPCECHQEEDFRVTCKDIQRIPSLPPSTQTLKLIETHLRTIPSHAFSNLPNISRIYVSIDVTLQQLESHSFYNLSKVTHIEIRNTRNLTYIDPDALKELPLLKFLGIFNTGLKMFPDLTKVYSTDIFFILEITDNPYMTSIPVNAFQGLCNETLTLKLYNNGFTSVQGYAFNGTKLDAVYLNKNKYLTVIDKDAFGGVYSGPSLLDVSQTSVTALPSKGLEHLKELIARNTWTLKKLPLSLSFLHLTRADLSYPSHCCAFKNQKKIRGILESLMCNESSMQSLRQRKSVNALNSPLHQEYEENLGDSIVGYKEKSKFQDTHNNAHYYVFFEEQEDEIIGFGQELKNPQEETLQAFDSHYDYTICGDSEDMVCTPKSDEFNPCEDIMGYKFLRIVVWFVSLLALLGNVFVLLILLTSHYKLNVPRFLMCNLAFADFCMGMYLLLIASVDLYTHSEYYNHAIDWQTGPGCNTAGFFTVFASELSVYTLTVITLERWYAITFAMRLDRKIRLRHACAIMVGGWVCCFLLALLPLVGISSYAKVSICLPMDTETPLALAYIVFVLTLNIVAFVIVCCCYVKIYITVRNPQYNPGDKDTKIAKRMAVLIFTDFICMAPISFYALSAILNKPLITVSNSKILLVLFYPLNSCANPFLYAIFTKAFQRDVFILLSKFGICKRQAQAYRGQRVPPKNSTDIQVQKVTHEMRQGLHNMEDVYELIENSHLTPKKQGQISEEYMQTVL

Structure (SMILES)	activation	Potency
COc1ccc(C2Nc3ccccc3C(=O)N2c2ccc(Cl)cc2)cc1Cn1cc([N+](=O)[O-])cn1 (centres undefined)	0.476%	
COc1ccc(CN(Cc2ccccc2)S(=O)(=O)c2ccccc2)cc1COc1ccc(NC(C)=O)cc1	12.9%	
O=C1c2ccccc2NC(c2ccc3c(c2)OCO3)N1Cc1ccco1 (centres undefined)	1.3%	
CCOC(=O)COc1c(OC)cc(Cl)cc1C1Nc2ccccc2C(=O)N1c1ccc(F)cc1 (centres undefined)	0.758%	
O=C1c2ccccc2NC(c2ccc(O)cc2)N1Cc1ccco1 (centres undefined)		inactive
COc1ccc(N2C(=O)c3ccccc3NC23C(=O)N(C)c2ccccc23)cc1 (centres undefined)	0.828%	
COc1ccc(CN2C(=O)c3ccccc3NC2c2ccc(OC)c(COc3ccc(NC(C)=O)cc3)c2)cc1 (centres undefined)		3.16 µM (active)
COC(=O)C1=C(C)NC(=O)NC1c1cn(-c2ccccc2)nc1-c1cccs1 (centres undefined)	-0.246% [at 0.00035 µM]	
CCCN1C(=O)c2ccccc2NC1c1ccc(OC)c(COc2ccc([N+](=O)[O-])c(C)c2)c1 (centres undefined)	1.36%	
COc1ccc(C2Cc3ccccc3C(=O)N2Cc2ccccc2)cc1COc1ccc(NC(C)=O)cc1 (centres undefined)		10 µM (active)
COc1ccc(-c2nc3ccc(NC(=O)COC(C)=O)cc3c(=O)n2Cc2ccccc2)cc1COc1ccc(NC(C)=O)cc1	16.2%	
COc1cc(C2Nc3ccccc3C(=O)N2c2ccccc2)c(Br)cc1OCC(=O)O (centres undefined)	0.259%	
Cc1cc(Cl)c(S(=O)(=O)Nc2ccc3c(c2)OCO3)cc1OCC(N)=O	-1.33% [at 0.00035 µM]	
COc1cccc(CN2C(=O)CN(C3CCCCC3)C(=O)C2c2ccc(F)cc2)c1 (centres undefined)	0.406% [at 0.00035 µM]	
